# In paper PMC11006913:
# Residue numbers refer to the chain shown, from its start.
# How the values were obtained:
# Experiment in all cases: PBM; 200 nM protein, PBS
# Details in all cases: dsDNA, one strand shown
# [1] = target: ALX1 (Homo sapiens, UniProt Q15699 118-204, L144V)
# [2] = target: ALX1 (Homo sapiens, UniProt Q15699 118-204, L144R)
# [3] = target: VAX1 (Homo sapiens, UniProt Q5SQQ9 86-172)
# [4] = target: VAX1 (Homo sapiens, UniProt Q5SQQ9 86-172, T142I)
# [5] = target: ALX1 (Homo sapiens, UniProt Q15699 118-204)
# [6] = target: VAX1 (Homo sapiens, UniProt Q5SQQ9 86-172, K157R)
# [7] = target: T1, PAX4 (Homo sapiens, UniProt O43316 9-242, R200K)
# T1 sequence: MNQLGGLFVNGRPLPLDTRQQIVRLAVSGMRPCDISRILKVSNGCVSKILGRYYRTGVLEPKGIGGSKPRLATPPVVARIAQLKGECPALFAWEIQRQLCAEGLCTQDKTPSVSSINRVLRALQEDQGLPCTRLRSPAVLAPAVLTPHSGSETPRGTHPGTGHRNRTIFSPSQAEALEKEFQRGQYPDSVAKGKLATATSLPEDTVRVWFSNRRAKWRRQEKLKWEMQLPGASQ
# [8] = target: T2, PAX4 (Homo sapiens, UniProt O43316 9-242)
# T2 sequence: T1 sequence with K192R
# [9] = target: T3, PAX4 (Homo sapiens, UniProt O43316 9-242, R200Q)
# T3 sequence: T1 sequence with K192Q
# [10] = target: T4, PAX4 (Homo sapiens, UniProt O43316 9-242, F177V)
# T4 sequence: T1 sequence with F169V, K192R
# [11] = target: T5, PAX4 (Homo sapiens, UniProt O43316 9-242, F177Y)
# T5 sequence: T1 sequence with F169Y, K192R
# [12] = target: T6, PAX4 (Homo sapiens, UniProt O43316 9-242, R227W)
# T6 sequence: T1 sequence with K192R, R219W
# [13] = target: PRRX1 (Homo sapiens, UniProt P54821 80-166)
# [14] = target: HOXA4 (Homo sapiens, UniProt Q00056 201-287, W262R)
# [15] = target: HOXA4 (Homo sapiens, UniProt Q00056 201-287, R217L)
# [16] = target: HOXA4 (Homo sapiens, UniProt Q00056 201-287)
# [17] = target: HOXA4 (Homo sapiens, UniProt Q00056 201-287, W262F)
# [18] = target: ALX3 (Homo sapiens, UniProt O95076 139-225, N203Q)
# [19] = target: ALX3 (Homo sapiens, UniProt O95076 139-225, L168Q)
# [20] = target: ALX3 (Homo sapiens, UniProt O95076 139-225, L168V)
# Sequence of ALX3 (Homo sapiens, UniProt O95076 139-225, L168V) (O95076 139-225 L168V): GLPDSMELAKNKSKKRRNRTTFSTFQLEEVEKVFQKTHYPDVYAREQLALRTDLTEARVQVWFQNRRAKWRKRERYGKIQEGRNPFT
# Sequence of ALX3 (Homo sapiens, UniProt O95076 139-225, N203Q) (O95076 139-225 N203Q): as the sequence (O95076 139-225 L168V) above, with V30L, N65Q counted along it
# Sequence of VAX1 (Homo sapiens, UniProt Q5SQQ9 86-172) (Q5SQQ9 86-172): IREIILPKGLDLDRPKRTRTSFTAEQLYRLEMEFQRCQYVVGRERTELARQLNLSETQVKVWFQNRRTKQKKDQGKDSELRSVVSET
# Sequence of HOXA4 (Homo sapiens, UniProt Q00056 201-287, R217L) (Q00056 201-287 R217L): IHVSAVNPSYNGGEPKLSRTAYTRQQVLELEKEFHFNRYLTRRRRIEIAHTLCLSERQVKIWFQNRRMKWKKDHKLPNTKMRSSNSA
# Sequence of ALX3 (Homo sapiens, UniProt O95076 139-225, L168Q) (O95076 139-225 L168Q): as the sequence (O95076 139-225 L168V) above, with V30Q counted along it
# Sequence of HOXA4 (Homo sapiens, UniProt Q00056 201-287, W262F) (Q00056 201-287 W262F): as the sequence (Q00056 201-287 R217L) above, with L17R, W62F counted along it
# Sequence of VAX1 (Homo sapiens, UniProt Q5SQQ9 86-172, T142I) (Q5SQQ9 86-172 T142I): as the sequence (Q5SQQ9 86-172) above, with T57I counted along it
# Sequence of VAX1 (Homo sapiens, UniProt Q5SQQ9 86-172, K157R) (Q5SQQ9 86-172 K157R): as the sequence (Q5SQQ9 86-172) above, with K72R counted along it
# Sequence of HOXA4 (Homo sapiens, UniProt Q00056 201-287) (Q00056 201-287): as the sequence (Q00056 201-287 R217L) above, with L17R counted along it
# Sequence of HOXA4 (Homo sapiens, UniProt Q00056 201-287, W262R) (Q00056 201-287 W262R): as the sequence (Q00056 201-287 R217L) above, with L17R, W62R counted along it
# Sequence of PRRX1 (P54821 80-166): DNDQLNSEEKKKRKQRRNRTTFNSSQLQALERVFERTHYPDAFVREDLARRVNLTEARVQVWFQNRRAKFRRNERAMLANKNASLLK
# Sequence of ALX1 (Homo sapiens, UniProt Q15699 118-204, L144V) (Q15699 118-204 L144V): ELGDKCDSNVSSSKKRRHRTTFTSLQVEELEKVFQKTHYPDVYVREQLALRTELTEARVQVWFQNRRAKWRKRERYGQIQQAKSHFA
# Sequence of ALX1 (Homo sapiens, UniProt Q15699 118-204) (Q15699 118-204): as the sequence (Q15699 118-204 L144V) above, with V27L counted along it
# Sequence of ALX1 (Homo sapiens, UniProt Q15699 118-204, L144R) (Q15699 118-204 L144R): as the sequence (Q15699 118-204 L144V) above, with V27R counted along it
sequence,measurement,setting,value
CCGGTGGC,binding signal,[1],"6.52 upbm affinity estimate (log intensity, higher = more binding, comparable within an allelic series)"
same,binding signal,[2],"6.41 upbm affinity estimate (log intensity, higher = more binding, comparable within an allelic series)"
same,binding signal,[3],"7.31 upbm affinity estimate (log intensity, higher = more binding, comparable within an allelic series)"
same,binding signal,[4],"7.45 upbm affinity estimate (log intensity, higher = more binding, comparable within an allelic series)"
same,binding signal,[5],"6.47 upbm affinity estimate (log intensity, higher = more binding, comparable within an allelic series)"
same,binding signal,[6],"7.27 upbm affinity estimate (log intensity, higher = more binding, comparable within an allelic series)"
CCTACGGA,binding signal,[3],"7.04 upbm affinity estimate (log intensity, higher = more binding, comparable within an allelic series)"
same,binding signal,[4],"7.2 upbm affinity estimate (log intensity, higher = more binding, comparable within an allelic series)"
same,binding signal,[6],"7.03 upbm affinity estimate (log intensity, higher = more binding, comparable within an allelic series)"
CGCACTTA,binding signal,[1],"8.31 upbm affinity estimate (log intensity, higher = more binding, comparable within an allelic series)"
same,binding signal,[5],"8.83 upbm affinity estimate (log intensity, higher = more binding, comparable within an allelic series)"
ACGCCGGC,binding signal,[7],"9.13 upbm affinity estimate (log intensity, higher = more binding, comparable within an allelic series)"
same,binding signal,[8],"9.3 upbm affinity estimate (log intensity, higher = more binding, comparable within an allelic series)"
same,binding signal,[9],"9.23 upbm affinity estimate (log intensity, higher = more binding, comparable within an allelic series)"
same,binding signal,[10],"9.3 upbm affinity estimate (log intensity, higher = more binding, comparable within an allelic series)"
same,binding signal,[11],"9.27 upbm affinity estimate (log intensity, higher = more binding, comparable within an allelic series)"
same,binding signal,[12],"9.27 upbm affinity estimate (log intensity, higher = more binding, comparable within an allelic series)"
CCGCCTCC,binding signal,[7],"9.24 upbm affinity estimate (log intensity, higher = more binding, comparable within an allelic series)"
same,binding signal,[8],"9.34 upbm affinity estimate (log intensity, higher = more binding, comparable within an allelic series)"
same,binding signal,[9],"9.3 upbm affinity estimate (log intensity, higher = more binding, comparable within an allelic series)"
same,binding signal,[10],"9.19 upbm affinity estimate (log intensity, higher = more binding, comparable within an allelic series)"
same,binding signal,[11],"9.18 upbm affinity estimate (log intensity, higher = more binding, comparable within an allelic series)"
same,binding signal,[12],"9.29 upbm affinity estimate (log intensity, higher = more binding, comparable within an allelic series)"
same,binding signal,[13],"9.06 upbm affinity estimate (log intensity, higher = more binding, comparable within an allelic series)"
GTCTAGAC,binding signal,[14],"9.98 upbm affinity estimate (log intensity, higher = more binding, comparable within an allelic series)"
same,binding signal,[15],"10.1 upbm affinity estimate (log intensity, higher = more binding, comparable within an allelic series)"
same,binding signal,[16],"9.99 upbm affinity estimate (log intensity, higher = more binding, comparable within an allelic series)"
same,binding signal,[17],"10 upbm affinity estimate (log intensity, higher = more binding, comparable within an allelic series)"
same,binding signal,[13],"9.88 upbm affinity estimate (log intensity, higher = more binding, comparable within an allelic series)"
CCCTGGCC,binding signal,[3],"6.64 upbm affinity estimate (log intensity, higher = more binding, comparable within an allelic series)"
same,binding signal,[4],"6.9 upbm affinity estimate (log intensity, higher = more binding, comparable within an allelic series)"
same,binding signal,[6],"6.7 upbm affinity estimate (log intensity, higher = more binding, comparable within an allelic series)"
CAGCGGCC,binding signal,[18],"7.77 upbm affinity estimate (log intensity, higher = more binding, comparable within an allelic series)"
same,binding signal,[19],"7.78 upbm affinity estimate (log intensity, higher = more binding, comparable within an allelic series)"
same,binding signal,[20],"7.74 upbm affinity estimate (log intensity, higher = more binding, comparable within an allelic series)"
CGCCTACC,binding signal,[13],"8.83 upbm affinity estimate (log intensity, higher = more binding, comparable within an allelic series)"
GGCAGGAC,binding signal,[14],"9.94 upbm affinity estimate (log intensity, higher = more binding, comparable within an allelic series)"
same,binding signal,[15],"9.72 upbm affinity estimate (log intensity, higher = more binding, comparable within an allelic series)"
same,binding signal,[16],"9.8 upbm affinity estimate (log intensity, higher = more binding, comparable within an allelic series)"
same,binding signal,[17],"9.93 upbm affinity estimate (log intensity, higher = more binding, comparable within an allelic series)"
same,binding signal,[13],"8.98 upbm affinity estimate (log intensity, higher = more binding, comparable within an allelic series)"
AGCCGACA,binding signal,[13],"9.49 upbm affinity estimate (log intensity, higher = more binding, comparable within an allelic series)"
GCTGGGCC,binding signal,[7],"9.06 upbm affinity estimate (log intensity, higher = more binding, comparable within an allelic series)"
same,binding signal,[8],"9.06 upbm affinity estimate (log intensity, higher = more binding, comparable within an allelic series)"
same,binding signal,[18],"7.66 upbm affinity estimate (log intensity, higher = more binding, comparable within an allelic series)"
same,binding signal,[9],"9.13 upbm affinity estimate (log intensity, higher = more binding, comparable within an allelic series)"
same,binding signal,[10],"8.94 upbm affinity estimate (log intensity, higher = more binding, comparable within an allelic series)"
same,binding signal,[11],"9.03 upbm affinity estimate (log intensity, higher = more binding, comparable within an allelic series)"
same,binding signal,[19],"7.58 upbm affinity estimate (log intensity, higher = more binding, comparable within an allelic series)"
same,binding signal,[20],"7.61 upbm affinity estimate (log intensity, higher = more binding, comparable within an allelic series)"
same,binding signal,[12],"9.05 upbm affinity estimate (log intensity, higher = more binding, comparable within an allelic series)"
CACTTAGC,binding signal,[13],"11.8 upbm affinity estimate (log intensity, higher = more binding, comparable within an allelic series)"
AGCCCGGG,binding signal,[7],"9.12 upbm affinity estimate (log intensity, higher = more binding, comparable within an allelic series)"
same,binding signal,[8],"8.95 upbm affinity estimate (log intensity, higher = more binding, comparable within an allelic series)"
same,binding signal,[9],"9.17 upbm affinity estimate (log intensity, higher = more binding, comparable within an allelic series)"
same,binding signal,[10],"9.12 upbm affinity estimate (log intensity, higher = more binding, comparable within an allelic series)"
same,binding signal,[11],"9.07 upbm affinity estimate (log intensity, higher = more binding, comparable within an allelic series)"
same,binding signal,[3],"6.75 upbm affinity estimate (log intensity, higher = more binding, comparable within an allelic series)"
same,binding signal,[4],"6.9 upbm affinity estimate (log intensity, higher = more binding, comparable within an allelic series)"
same,binding signal,[12],"9.13 upbm affinity estimate (log intensity, higher = more binding, comparable within an allelic series)"
same,binding signal,[6],"6.72 upbm affinity estimate (log intensity, higher = more binding, comparable within an allelic series)"
CCCCTGCG,binding signal,[18],"7.65 upbm affinity estimate (log intensity, higher = more binding, comparable within an allelic series)"
same,binding signal,[19],"7.61 upbm affinity estimate (log intensity, higher = more binding, comparable within an allelic series)"
same,binding signal,[20],"7.71 upbm affinity estimate (log intensity, higher = more binding, comparable within an allelic series)"
CACCCCCG,binding signal,[14],"9.9 upbm affinity estimate (log intensity, higher = more binding, comparable within an allelic series)"
same,binding signal,[15],"9.84 upbm affinity estimate (log intensity, higher = more binding, comparable within an allelic series)"
same,binding signal,[16],"9.95 upbm affinity estimate (log intensity, higher = more binding, comparable within an allelic series)"
same,binding signal,[17],"9.77 upbm affinity estimate (log intensity, higher = more binding, comparable within an allelic series)"
CGGTGGGC,binding signal,[7],"9.41 upbm affinity estimate (log intensity, higher = more binding, comparable within an allelic series)"
same,binding signal,[8],"9.5 upbm affinity estimate (log intensity, higher = more binding, comparable within an allelic series)"
same,binding signal,[9],"9.39 upbm affinity estimate (log intensity, higher = more binding, comparable within an allelic series)"
same,binding signal,[10],"9.14 upbm affinity estimate (log intensity, higher = more binding, comparable within an allelic series)"
same,binding signal,[11],"9.14 upbm affinity estimate (log intensity, higher = more binding, comparable within an allelic series)"
same,binding signal,[12],"9.26 upbm affinity estimate (log intensity, higher = more binding, comparable within an allelic series)"
AGTCCCGG,binding signal,[7],"9.42 upbm affinity estimate (log intensity, higher = more binding, comparable within an allelic series)"
same,binding signal,[8],"9.48 upbm affinity estimate (log intensity, higher = more binding, comparable within an allelic series)"
same,binding signal,[9],"9.44 upbm affinity estimate (log intensity, higher = more binding, comparable within an allelic series)"
same,binding signal,[10],"9.3 upbm affinity estimate (log intensity, higher = more binding, comparable within an allelic series)"
same,binding signal,[11],"9.36 upbm affinity estimate (log intensity, higher = more binding, comparable within an allelic series)"
same,binding signal,[12],"9.43 upbm affinity estimate (log intensity, higher = more binding, comparable within an allelic series)"
CCCCCAAC,binding signal,[14],"9.78 upbm affinity estimate (log intensity, higher = more binding, comparable within an allelic series)"
same,binding signal,[15],"9.67 upbm affinity estimate (log intensity, higher = more binding, comparable within an allelic series)"
same,binding signal,[16],"9.61 upbm affinity estimate (log intensity, higher = more binding, comparable within an allelic series)"
same,binding signal,[17],"9.75 upbm affinity estimate (log intensity, higher = more binding, comparable within an allelic series)"
CAGCCCCC,binding signal,[14],"9.74 upbm affinity estimate (log intensity, higher = more binding, comparable within an allelic series)"
same,binding signal,[15],"9.65 upbm affinity estimate (log intensity, higher = more binding, comparable within an allelic series)"
same,binding signal,[16],"9.71 upbm affinity estimate (log intensity, higher = more binding, comparable within an allelic series)"
same,binding signal,[3],"7.33 upbm affinity estimate (log intensity, higher = more binding, comparable within an allelic series)"
same,binding signal,[4],"7.4 upbm affinity estimate (log intensity, higher = more binding, comparable within an allelic series)"
same,binding signal,[17],"9.62 upbm affinity estimate (log intensity, higher = more binding, comparable within an allelic series)"
same,binding signal,[6],"7.13 upbm affinity estimate (log intensity, higher = more binding, comparable within an allelic series)"
